How the values were obtained:
Settings in all cases: concentration: 1 μM, replicates: in singlicate; n = 1
[1] = tested on: DAPK2
[2] = tested on: DAPK3
[3] = tested on: T1, DCAMKL1
T1 construct: gene DCLK1

[4] = tested on: T2, DCAMKL2
T2 construct: gene DCLK2

[5] = tested on: T3, DCAMKL3
T3 construct: gene DCLK3

[6] = tested on: DDR1
[7] = tested on: DDR2
[8] = tested on: T4, DLK
T4 construct: gene MAP3K12

[9] = tested on: T5, DMPK2
T5 construct: gene CDC42BPG

[10] = tested on: DMPK
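Note: KINOMEscan kinase panel screen.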

Compound	%Inh [1] [%]	%Inh [2] [%]	%Inh [3] [%]	%Inh [4] [%]	%Inh [5] [%]	%Inh [6] [%]	%Inh [7] [%]	%Inh [8] [%]	%Inh [9] [%]	%Inh [10] [%]
Cc1cccc(-c2nc(Nc3ccc4[nH]ncc4c3)c3ccccc3n2)n1 [GW857175]	20	28	0	14	0	39	17	0	72	4
Cl.c1ccc(-c2n[nH]cc2-c2ccnc(-c3ccc(CN4CCOCC4)cc3)c2)nc1 [GW776245]	12	4	38	16	12	0	34	0	9	0
Cc1cccc(-c2nc(Nc3ccncc3)c3ccccc3n2)n1 [GW855857]	7	17	14	0	21	30	45	0	76	2
Fc1cc(Cl)ccc1Nc1ccnc2cc(I)ccc12 [GW551191]	0	9	15	0	0	33	8	27	8	21
COc1ccccc1CNC(=O)c1cc(C(=O)c2ccccc2C)c[nH]1 [GSK364507]	0	17	16	16	4	11	0	15	5	0
Cn1ccc2ncnc(Oc3ccc(Nc4nc5ccccc5[nH]4)cc3)c21	0	3	0	0	0	0	16	0	0	0
Cc1cc(-c2ccc3c(c2)CC[C@@H](N[C@@H](C)c2ccccc2)C3)cnc1N.Cl [GW412617]	0	0	0	0	0	14	25	87	4	6
O=C1NC(=O)C(N2CCc3ccccc32)=C1c1ccccc1Cl [SB-373598]	23	4	10	0	11	12	14	0	12	26
Cl.O=C(Nc1cccc(-c2nn3ncccc3c2-c2ccnc(Nc3cccnc3)n2)c1)c1c(F)cccc1F [GSK312879]	27	6	12	0	0	94.4	4	14	13	15
Fc1cc(Cl)ccc1Nc1ccnc2cc(-c3ccc(CN4CCCCC4)o3)ccc12 [GW560116]	0	25	0	14	0	27	36	36	0	0
COc1cc2ncnc(Nc3ccc4nc(-c5ccccc5)[nH]c4c3)c2cc1OC.Cl [GW282450]	15	13	8	0	0	0	0	7	0	0
Cc1ccc(NC(=O)Nc2cccc(Cl)c2)cc1-c1ccc(C(=O)Nc2ccncc2)cc1 [GSK1398468]	0	22	17	0	0	99.7	72	25	8	0
Nc1nc(-c2nccs2)c(-c2ccnc3ccccc23)s1 [GW693542]	0	10	13	0	6	9	5	33	6	100
Cc1ccc(C(=O)Nc2ccc(Nc3ccnc4cc(-c5ccccn5)ccc34)cc2O)cc1.Cl [GW440146]	0	13	0	0	16	12	10	47	0	0
Cl.NC(=O)c1cccc(Nc2nccc(Nc3ccc(Oc4cccc(Cl)c4)c(Cl)c3)n2)c1 [GW659008]	0	22	0	13	0	1	0	24	55	0
COc1ccc(Nc2nccc(NCCNC(=O)Nc3ccccc3F)n2)cc1 [GSK1379901]	0	8	15	0	8	11	0	0	0	0
Cc1ccc(NC(=O)Nc2cc(C(C)(C)C)nn2-c2ccccc2)cc1 [GSK1014915]	0	18	2	25	5	90.7	88	18	0	3
Cn1ccc2ncnc(Oc3ccc(NC(=O)Nc4ccccc4)cc3)c21	0	0	23	0	0	63	74	0	0	0
